Source: PubChem BioAssay (EPA / NIEHS)
Active and inactive are the calls of the source. Rule for the calls: active = hit-call score of the fitted dose curve at least 0.9, where 1 is the maximum; inactive = score below 0.9.

read-out: Plasminogen activator inhibitor-1 (PAI1), SERPINE1 (gene 5054); test: BSK_hDFCGF_PAI1: BioMAP Diversity Plus: hDFCGF Assay for Plasminogen activator inhibitor-1 (PAI1) Biomarker Activity (AID 2283066); conditions: primary human foreskin fibroblasts; actives raise or lower the signal
Method: BSK_hDFCGF is a cell-based, multiplexed-readout assay that uses foreskin fibroblast, a human skin primary cell, with measurements taken at 24 hours after chemical dosing in a 96-well plate.BSK_hDFCGF_PAI1 is an assay component measured in the BSK_hDFCGF assay. It measures PAI-1 antibody related to regulation of gene expression using ELISA technology.Data from the assay component BSK_hDFCGF_PAI1 was analyzed into 1 assay endpoint. This assay endpoint, BSK_hDFCGF_PAI1, was analyzed with bidirectional fitting relative to DMSO as the negative control and baseline of activity. Using a type of binding reporter, gain or loss-of-signal activity can be used to understand changes in the signaling as they relate to the gene SERPINE1. Furthermore, this assay endpoint can be referred to as a primary readout, because this assay has produced multiple assay endpoints where this one serves a signaling function. To generalize the intended target to other relatable targets, this assay endpoint is annotated to the cytokine intended target family, where the subfamily is plasmogen activator inhibitor.
The levels of cell surface (or secreted, indicated by the prefix "s") biomarker endpoints were measured by ELISA. Overt cytotoxicity to cells in confluent adherent cultures (all systems other than the BT system) was assessed by measuring total protein levels using sulforhodamine B (SRB) staining in parallel cultures at the time of biomarker measurements, indicated as SRB endpoints. For proliferation assays for adherent cell types, individual cell types are cultured at sub-confluence and relative cell numbers quantified by SRB staining at time points optimized for each system (48 h: 3C and CASM3C systems; 72 h: BT and HDF3CGF systems; 96 h: SAg system). SRB was performed by staining cells with 0.1% SRB after fixation with 10% TCA and reading wells at 560 nm.Viability and proliferation of PBMC (T cells) was quantified by Alamar Blue reduction for the SAg and BT systems. For PBMC viability (referred to as PBMC Cytotoxicity within the assay endpoint names), cells were plated (75,000/well in a 96-well plate) and then chemical samples added for 1 h before addition of activators, SEB and TSST-1 (20 ng/mL final concentration each). Cells were incubated for 90 h. Then, Alamar Blue (20 uL/well) (Invitrogen, Cat DAL1100) was added for 6 h, and the plates were read with a fluorescence microplate reader at 546/580 nm (excitation/emission). For PBMC proliferation, cells were plated and activated as above but incubated for only 16 h prior to addition of Alamar Blue. Plates were read after 6 h.

Structure (SMILES)	AC50	outcome
Cc1c([N+](=O)[O-])c(C)c([N+](=O)[O-])c(C(C)(C)C)c1[N+](=O)[O-]	29.5 µM (active)	–
Oc1ccc(Cc2ccc(O)cc2)cc1	–	inactive
CC(C)=CC1C(C(=O)OCc2cccc(Oc3ccccc3)c2)C1(C)C (stereo not given)	12.5 µM (active)	–
OCCCCO	–	inactive
OCCN(CCO)CCO	–	inactive
O=C(O)COc1cc(Cl)c(Cl)cc1Cl	–	inactive
CC(C)(C)c1cc([N+](=O)[O-])cc(C(C)(C)C)c1O	–	inactive
CCCCCCCCCCCCc1cccc(S(=O)(=O)O)c1	9.68 µM (active)	–
c1ccc2sc(SNC3CCCCC3)nc2c1	–	inactive
Oc1cc(Cl)c(Cl)cc1Cl	34 µM (active)	–
Cc1cc(Cl)ccc1N	–	inactive
N#Cc1cccnc1	–	inactive
Cc1ccccc1OP(=O)(Oc1ccccc1)Oc1ccccc1	–	inactive
Clc1cccc(Cl)c1Cl	–	inactive
CCCCN(CCCC)C(=S)[S-].CCCCN(CCCC)C(=S)[S-].[Ni+2]	–	inactive
CCOP(=O)(OCC)OC(=CCl)c1ccc(Cl)cc1Cl	24.7 µM (active)	–
Cc1ccc2nc3sc(=O)sc3nc2c1	–	inactive
CCCCOC(=O)COC(=O)c1ccccc1C(=O)OCCCC	–	inactive
N#CCCC(Br)(C#N)CBr (stereo not given)	9.61 µM (active)	–
C[C@]12CC[C@@H](O)C[C@@H]1CC[C@@H]1[C@@H]2CC[C@]2(C)C(=O)CC[C@@H]12	–	inactive

Structure (SMILES)	AC50	outcome
CCCCCCCCCCCCN(C)C	–	inactive
CCOC(=O)CCN(SN(C)C(=O)Oc1cccc2c1OC(C)(C)C2)C(C)C	28.7 µM (active)	–
CCOC(=O)C(SP(=S)(OC)OC)c1ccccc1 (stereo not given)	–	inactive
CC(C)N(C(=O)CCl)c1ccccc1	4.77 µM (active)	–
Oc1cccc(-c2ccccc2)c1	–	inactive
CC1(C)[C@H](C(=O)O[C@H](C#N)c2cccc(Oc3ccccc3)c2)[C@@H]1/C=C(\Cl)C(F)(F)F	–	inactive
O=C(CCl)NCO	–	inactive
CC(C=O)Cc1ccc2c(c1)OCO2 (stereo not given)	–	inactive
OC(Cc1ccccc1Cl)(Cn1[nH]cnc1=S)C1(Cl)CC1 (stereo not given)	–	inactive
Cc1cccc(OP(=O)(Oc2cccc(C)c2)Oc2cccc(C)c2)c1	0.0473 µM (active)	–
Cc1ccccc1OP(=O)(Oc1ccccc1C)Oc1ccccc1C	6.03 µM (active)	–
CC(C)O.CC(C)O.OCCN(CCO)CCO.OCCN(CCO)CCO.[Ti]	–	inactive
COCC(=O)N(c1c(C)cccc1C)[C@H](C)C(=O)OC	–	inactive
Cc1cc(C(C)(C)c2ccc(O)c(C)c2)ccc1O	–	inactive
NC(=O)CCl	–	inactive
CCOP(=S)(OCC)SCS(=O)(=O)C(C)(C)C	–	inactive
O=S(=O)(C(Cl)(Cl)Cl)C(Cl)(Cl)Cl	1.11 µM (active)	–
c1ccc(-c2cccc(-c3ccccc3)c2)cc1	20 µM (active)	–
Nc1c(Oc2ccccc2)cc(O)c2c1C(=O)c1ccccc1C2=O	–	inactive
Cc1cc(Cl)ccc1OC(C)C(=O)O (stereo not given)	–	inactive
